Read-out in assay [1]: Interleukin-1 alpha (IL1a), IL1A (gene 3552)
Nature of the assay: BSK_KF3CT_IL1a: BioMAP Diversity Plus: KF3CT Assay for Interleukin-1 alpha (IL1a) Biomarker Activity (AID 2283070). As to conditions: primary human keratinocytes with fibroblasts; actives raise or lower the signal. An outline of the steps: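 Readout is IL-1a level by ELISA, compared bidirectionally with DMSO as baseline. Cells: human keratinocytes co-cultured with foreskin fibroblasts, harvested 24 h post-dose.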

Read-out in assay [2]: TIMP metallopeptidase inhibitor 2 (TIMP2), TIMP2 (gene 7077)
Nature of the assay: BSK_KF3CT_TIMP2: BioMAP Diversity Plus: KF3CT Assay for TIMP metallopeptidase inhibitor 2 (TIMP2) Biomarker Activity (AID 2283071). As to conditions: primary human keratinocytes with fibroblasts; actives raise or lower the signal. In short, it runs like this: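 ELISA readout of TIMP-2 in keratinocyte plus foreskin fibroblast co-cultures (human skin primary cells), 24 h post-dose. Gain or loss of signal fitted relative to DMSO.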

Read-out in assay [3]: Transforming growth factor beta 1 (TGFb1), TGFB1 (gene 7040)
Nature of the assay: BSK_KF3CT_TGFb1: BioMAP Diversity Plus: KF3CT Assay for Transforming growth factor beta 1 (TGFb1) Biomarker Activity (AID 2283072). The settings on record: primary human keratinocytes with fibroblasts; actives raise or lower the signal. An outline of the steps: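 Read-out: ELISA for TGF-b1 in keratinocyte/foreskin fibroblast human skin co-culture, 24 h after dosing; bidirectional curve fit vs DMSO baseline; gain or loss of signal scored.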

Read-out in assay [4]: C-C motif chemokine 2 (Homo sapiens) (UniProt P13500)
Nature of the assay: BSK_KF3CT_MCP1: BioMAP Diversity Plus: KF3CT Assay for Monocyte Chemoattractant Protein 1 (MCP1/CCL2) Biomarker Activity (AID 2283073). The settings on record: primary human keratinocytes with fibroblasts; actives raise or lower the signal. In short, it runs like this:
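KF3CT skin co-culture (keratinocytes/foreskin fibroblasts), 24 h post-dose; MCP-1 by ELISA; gain/loss of signal fit bidirectionally vs DMSO baseline.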

Read-out in assay [5]: Matrix Metallopeptidase 9 (MMP9), MMP9 (gene 4318)
Nature of the assay: BSK_KF3CT_MMP9: BioMAP Diversity Plus: KF3CT Assay for Matrix Metallopeptidase 9 (MMP9) Biomarker Activity (AID 2283074). As to conditions: primary human keratinocytes with fibroblasts; actives raise or lower the signal. An outline of the steps: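 Values come from bidirectional fitting relative to DMSO of MMP-9 levels, which were measured by ELISA. Measurements were taken 24 h after chemical dosing of a keratinocyte and foreskin fibroblast co-culture.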

Read-out in assay [6]: urokinase plasminogen activator (uPA), PLAU (gene 5328)
Description: BSK_KF3CT_uPA: BioMAP Diversity Plus: KF3CT Assay for urokinase plasminogen activator (uPA) Biomarker Activity (AID 2283075). The settings on record: primary human keratinocytes with fibroblasts; actives raise or lower the signal. In short, it runs like this:
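Values derive from bidirectional fitting against DMSO controls. Keratinocyte/foreskin fibroblast co-cultures received chemical; 24 h later uPA was detected by ELISA, with SRB total-protein staining in parallel wells for overt cytotoxicity.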

Read-out in assay [7]: CD40, CD40 (gene 958)
Description: BSK_LPS_CD40: BioMAP Diversity Plus: LPS Assay for CD40 Biomarker Activity (AID 2283076). As to conditions: primary human HUVEC with PBMC; actives raise or lower the signal. In short, it runs like this:
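ELISA readout of CD40 in HUVEC/PBMC co-culture (BSK_LPS system), 24 h post-dosing; bidirectional curve fit, DMSO baseline; parallel SRB total-protein staining for cytotoxicity.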

Read-out in assay [8]: E-selectin (Homo sapiens) (UniProt P16581)
Nature of the assay: BSK_LPS_Eselectin: BioMAP Diversity Plus: LPS Assay for Eselectin Biomarker Activity (AID 2283077). The settings on record: primary human HUVEC with PBMC; actives raise or lower the signal. An outline of the steps: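 ELISA readout of E-selectin, 24 h post-dose, HUVEC + PBMC co-culture (LPS system). Gain or loss of signal vs DMSO baseline, bidirectional fit.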

Read-out in assay [9]: Interleukin-8 (IL8), CXCL8 (gene 3576)
Nature of the assay: BSK_LPS_IL8: BioMAP Diversity Plus: LPS Assay for Interleukin-8 (IL8) Biomarker Activity (AID 2283078). The settings on record: primary human HUVEC with PBMC; actives raise or lower the signal. An outline of the steps: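 HUVEC + PBMC co-culture, LPS-activated; test chemicals dosed, IL-8 read by ELISA at 24 h. Bidirectional curve fit vs DMSO baseline (gain or loss of signal).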

The nature of assay [10]: BSK_LPS_SRB: Viability Assessment in the BioMAP Diversity Plus: LPS Assay (AID 2283079).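 Also: total protein by sulforhodamine B absorbance as a cytotoxicity measure; measured one day after compound addition; fitted in both directions against DMSO so loss or gain of signal counts.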 The settings on record: primary human HUVEC with PBMC. An outline of the steps: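 HUVEC + PBMC co-culture, LPS-stimulated; compound 24 h. 10% TCA fix, 0.1% SRB stain, A560. Bidirectional fit vs DMSO.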
Read-out in assay [11]: Interleukin-1 alpha (IL1a), IL1A (gene 3552)
Nature of the assay: BSK_LPS_IL1a: BioMAP Diversity Plus: LPS Assay for Interleukin-1 alpha (IL1a) Biomarker Activity (AID 2283080). The settings on record: primary human HUVEC with PBMC; actives raise or lower the signal. In short, it runs like this:
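HUVEC/PBMC co-culture, LPS system; 24 h after dosing; IL-1a by ELISA; gain or loss of signal fitted bidirectionally vs DMSO baseline.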

Read-out in assay [12]: Monocyte Chemoattractant Protein-1 (MCP1), CCL2 (gene 6347)
Description: BSK_LPS_MCP1: BioMAP Diversity Plus: LPS Assay for Monocyte Chemoattractant Protein-1 (MCP1) Biomarker Activity (AID 2283081).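 As to AC50: secreted MCP-1 protein quantified by ELISA in culture supernatant.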 As to conditions: primary human HUVEC with PBMC; actives raise or lower the signal. In short, it runs like this:
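ELISA read-out of MCP-1 after 24 h chemical dosing of a human umbilical vein endothelial cell/peripheral blood mononuclear cell co-culture stimulated with LPS. Gain or loss of signal fitted relative to DMSO controls.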

Assay [13] in a line: BSK_LPS_PGE2: BioMAP Diversity Plus: LPS Assay for Prostaglandin E2 (PGE2) Biomarker Activity (AID 2283082).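 As to AC50: secreted prostaglandin E2 measured by ELISA in LPS-stimulated co-culture.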 The settings on record: primary human HUVEC with PBMC; actives raise or lower the signal. An outline of the steps: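 ELISA read-out of PGE2 from human umbilical vein endothelial cells co-cultured with peripheral blood mononuclear cells under LPS, 24 h post-dose. Gain or loss of signal scored relative to DMSO baseline.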

Read-out in assay [14]: Macrophage colony-stimulating factor (MCSF), CSF1 (gene 1435)
Description: BSK_LPS_MCSF: BioMAP Diversity Plus: LPS Assay for Macrophage colony-stimulating factor (MCSF) Biomarker Activity (AID 2283083). As to conditions: primary human HUVEC with PBMC; actives raise or lower the signal. In short, it runs like this:
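HUVEC + PBMC co-culture (human primary), 24 h post-dose; M-CSF by ELISA; gain/loss of signal fitted bidirectionally vs DMSO baseline.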

Read-out in assay [15]: Tissue Factor, F3 (gene 2152)
Nature of the assay: BSK_LPS_TissueFactor: BioMAP Diversity Plus: LPS Assay for Tissue Factor Biomarker Activity (AID 2283084). The settings on record: primary human HUVEC with PBMC; actives raise or lower the signal. An outline of the steps: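 HUVEC/PBMC co-culture, LPS-activated; CD142 ELISA read 24 h post-dose; bidirectional curve fit vs DMSO negative control.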

Read-out in assay [16]: Tumor necrosis factor (Homo sapiens) (UniProt P01375)
Description: BSK_LPS_TNFa: BioMAP Diversity Plus: LPS Assay for Tumour Necrosis Factor alpha (TNFa) Biomarker Activity (AID 2283085).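 As to AC50: TNFa protein level quantified by ELISA in the co-culture.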 The settings on record: primary human HUVEC with PBMC; actives raise or lower the signal. An outline of the steps: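 HUVEC/PBMC co-culture, LPS-stimulated; 24 h post-dose; TNFa by ELISA; gain or loss of signal fitted bidirectionally vs DMSO baseline.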

Read-out in assay [17]: Vascular cell adhesion molecule 1 (VCAM1), VCAM1 (gene 7412)
Description: BSK_LPS_VCAM1: BioMAP Diversity Plus: LPS Assay for Vascular cell adhesion molecule 1 (VCAM1) Biomarker Activity (AID 2283086). As to conditions: primary human HUVEC with PBMC; actives raise or lower the signal. An outline of the steps: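 ELISA read-out of VCAM-1 at 24 h post-dosing in an LPS-driven HUVEC/PBMC primary human co-culture; gain or loss of signal fitted bidirectionally against DMSO baseline. Cytotoxicity tracked in parallel cultures by SRB total-protein staining.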

Read-out in assay [18]: CD38, CD38 (gene 952)
Description: BSK_SAg_CD38: BioMAP Diversity Plus: SAg Assay for CD38 Biomarker Activity (AID 2283087). The settings on record: primary human HUVEC with PBMC; actives raise or lower the signal. In short, it runs like this:
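Measures CD38 on a human endothelial/PBMC co-culture driven by SEB and TSST-1, 24 h after compound exposure, using ELISA with fluorescence detection; DMSO defines baseline for bidirectional curve fitting.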

Read-out in assay [19]: CD40, CD40 (gene 958)
Nature of the assay: BSK_SAg_CD40: BioMAP Diversity Plus: SAg Assay for CD40 Biomarker Activity (AID 2283088). The settings on record: primary human HUVEC with PBMC; actives raise or lower the signal. An outline of the steps: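 HUVEC/PBMC co-culture, 24 h post-dose; CD40 by ELISA, fluorescence intensity; bidirectional fit vs DMSO negative control.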

Read-out in assay [20]: CD69, CD69 (gene 969)
Nature of the assay: BSK_SAg_CD69: BioMAP Diversity Plus: SAg Assay for CD69 Biomarker Activity (AID 2283089).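 As to AC50: cell surface CD69 protein quantified by ELISA with fluorescence detection.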 The settings on record: primary human HUVEC with PBMC; actives raise or lower the signal. An outline of the steps: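 HUVEC co-cultured with PBMC were dosed with chemical, and CD69 was measured by ELISA with fluorescence read-out 24 h later. Bidirectional curve fitting used DMSO as negative control and activity baseline.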

The source made the active and inactive calls. The calls were made as follows: active = hit-call score of the fitted dose curve at least 0.9, where 1 is the maximum; inactive = score below 0.9.

Outcome and AC50 data for three molecules are collected here from PubChem BioAssay (EPA / NIEHS).

Sequence of E-selectin (Homo sapiens) (P16581 whole entry, looked up): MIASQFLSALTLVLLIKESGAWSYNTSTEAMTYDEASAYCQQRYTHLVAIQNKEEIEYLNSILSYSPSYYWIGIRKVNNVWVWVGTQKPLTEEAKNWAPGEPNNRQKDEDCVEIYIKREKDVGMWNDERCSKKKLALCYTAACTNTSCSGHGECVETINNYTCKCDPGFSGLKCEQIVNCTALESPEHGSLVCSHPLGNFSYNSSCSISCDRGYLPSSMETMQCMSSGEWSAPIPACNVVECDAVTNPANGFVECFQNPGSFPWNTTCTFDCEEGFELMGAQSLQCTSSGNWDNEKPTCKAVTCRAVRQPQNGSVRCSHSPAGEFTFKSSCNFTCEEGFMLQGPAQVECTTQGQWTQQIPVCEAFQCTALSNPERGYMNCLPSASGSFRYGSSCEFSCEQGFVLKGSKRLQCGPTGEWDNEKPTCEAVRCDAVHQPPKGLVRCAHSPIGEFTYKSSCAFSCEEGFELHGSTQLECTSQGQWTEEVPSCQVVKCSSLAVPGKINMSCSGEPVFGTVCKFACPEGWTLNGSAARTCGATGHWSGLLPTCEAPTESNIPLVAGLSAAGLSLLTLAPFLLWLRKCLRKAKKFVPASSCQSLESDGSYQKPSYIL
Sequence of Tumor necrosis factor (Homo sapiens) (P01375 whole entry, looked up): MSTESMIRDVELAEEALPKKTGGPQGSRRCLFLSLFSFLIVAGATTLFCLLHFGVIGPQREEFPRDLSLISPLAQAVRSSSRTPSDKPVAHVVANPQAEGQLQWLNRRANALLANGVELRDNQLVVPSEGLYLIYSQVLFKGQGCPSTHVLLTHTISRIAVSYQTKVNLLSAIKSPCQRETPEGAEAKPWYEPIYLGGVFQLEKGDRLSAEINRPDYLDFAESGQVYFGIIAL

As for `Cc1ccn2nc(S(=O)(=O)Nc3c(F)cccc3F)nc2n1`, the result in [1], in [2], in assay [3], in assay [4], in assay [5] and in assay [6] was inactive. Also, the outcome in assay [7], in assay [8], in assay [9], in assay [11], in assay [12] and in [13] was inactive. For the same molecule, the result in [14], in assay [15], in assay [16], in [17], in [18] and in [19] was inactive. Besides, in [20], the result was inactive. In [10], the AC50 is 1.06 µM (active).
Regarding `CCOP(=S)(OCC)OC(Cl)C(Cl)(Cl)Cl` (stereo not given), the result in assay [1], in [2], in assay [3], in [4], in assay [5] and in assay [6] was inactive. The outcome in assay [7], in assay [8], in [9], in [10], in assay [11] and in assay [12] was inactive. Besides, the outcome in assay [14], in [15], in assay [17] and in [19] was inactive. Also, the AC50 in assay [13] is 5.51 µM (active); in assay [16], 32.8 µM (active); in [18] it was 30.8 µM (active); in assay [20], 28.6 µM (active).
Consider `COc1ccc(C(=CC(=O)N2CCOCC2)c2ccc(Cl)cc2)cc1OC`, for which the result in assay [1], in assay [2], in [3], in [4], in assay [5] and in assay [6] was inactive. Moreover, the outcome in assay [9], in [10], in assay [11], in assay [13], in [15] and in assay [17] was inactive. The AC50 in assay [7] is 14.1 µM (active); in [8] it was 10.3 µM (active); in assay [12] it was 1.25 µM (active); in [14], 12.8 µM (active); in [16], 1.4 µM (active); in [18] it was 17.4 µM (active). For the same molecule, the AC50 in [19] is 6.93 µM (active); in assay [20] it was 4.3 µM (active).
